From PubChem BioAssay AID2685 (National Center for Advancing Translational Sciences (NCATS), 2010)
About 2,100 (0.66%) of roughly 320,000 compounds were called active. Inconclusive results (about 53%) are left out. Calls follow the shape of the dose curve; as a rule, active = well fitted inhibition curve with a large enough effect in the signal ratio, with a control signal flat (not every such curve was filed as active); inconclusive = small, poorly fitted or top-dose-only effect, or effect the other way, or a change in a side signal; inactive = flat fitted curve, though single readings scatter; the % refers to the signal ratio. The full list was thinned out, with actives kept by preference.

experiment: qHTS Assay for Lipid Storage Modulators in Drosophila S3 Cells; details: BODIPY lipid droplet fluorescence, 18-24 h, cells fed with added oleic acid; cell number change: measured here: cell count max response; series mostly up to 46.1 µM;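 as to cell number change: cells counted by Cell Tracker Red CMTPX staining in the red channel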; as to lipid storage change, negative = inhibition: % is scaled to controls: 0 for no effect and ±100 for the full control effect
Text: NIH Molecular Libraries Probe Production Centers Network [MLPCN] NIH Chemical Genomics Center [NCGC] MLPCN Grant: 1 R03 MH085686-01 Assay Submitter (PI): Beller, Mathias; Max-Planck-Institut fur Biophysikalische Chemie NCGC Assay Overview: Storing lipids as a reservoir for energy or the anabolism of elementary metabolites is a common feature of probably all cells and is conserved from bacteria to humans. The universal cellular lipid storage organelle is the so-called lipid storage droplet (LD). Although ubiquitous, LDs share a simple structure composed of a hydrophobic core that harbors the storage lipids, which is shielded by a droplet-specific phospholipid monolayer to which proteins are attached. The current model of LD biogenesis involves an incorporation of the lipid core into the membrane leaflets of the endoplasmic reticulum (ER) followed by a subsequent budding-like maturation of a LD, which ultimately pinches off. Once released, LD volume can increase by localized lipogenesis or fusion of existing droplet. Storage lipids are re-mobilized enzymatically by lipase activity. Lipase regulation in the adipocyte is heavily studied and involves multiple components including catecholamine signaling, the LD-associated proteins Perilipin and comparative gene identification (CGI-58) and at least two lipases named hormone sensitive lipase (HSL) and adipocyte triglyceride lipase (ATGL). LD regulation outside of the adipocyte is poorly understood and only few components are known. However, there is an urgent need to learn more about ectopic fat depots as mislocalized storage of lipids, for example in the liver or muscle, is an eminent health problem associated with insulin resistance or the metabolic syndrome. We developed a laser-scanning cytometer assay to enable 1,536-well screening and combined the results of the small molecules screen with an RNAi database based on lipid storage.
Triacsin C (Sigma-Aldrich T-4540), an inhibitor of long-chain fatty acyl CoA synthetase that blocks synthesis of triglycerides, was used as a positive control for lipid under-storage. A total of 23 nL of compound solution of different concentrations were transferred to the assay plates using a Kalypsys pin tool equipped with a 1,536-pin array containing 10-nL slotted pins (FP1S10, 0.457-mm diameter, 50.8 mm long; V&P Scientific). One microliter of oleic acid (400 uM) was added, and the plate was lidded with stainless steel rubber gasket lined lids containing pinholes. […] Fluorescence was detected by excitation of the fluorophores with a 488-nm laser on an Acumen Explorer (TTP Lab Tech). The total intensity in channel 2 (500-530 nm) reflected lipid droplet accumulation. Cells were detected using channel 3 (575-640 nm) with 5-um width and 100-um depth filters. The ratio of the number of objects in PMT channel 2 over the number of objects in PMT channel 3 was also calculated. Percent activity was computed relative to an internal control (100% inhibited lipid droplet deposition due to the presence of 20 uM Triacsin C), which was added to 32 wells/plate.
Potency is read from the fitted curve at half-maximal effect.

SMILES	Potency	cell number change [%]	lipid storage change, negative = inhibition
COc1ccccc1CNC(=O)COc1cc2c(c3oc(=O)cc(C)c13)CCC(C)(C)O2	inactive	5.31	–
CCS(=O)(=O)c1nc(S(=O)(=O)c2ccc(C)cc2)c(NCc2ccccn2)s1	inactive	2.5	–
Cc1oc(C(=O)O)cc1COc1cccc2ccccc12	inactive	16.3	–
CC(C)(C)N(Cc1ccccc1)C(=O)COC(=O)CNS(=O)(=O)c1ccc2ccccc2c1	inactive	-5.96	–
CN1/C(=C\C=N\NC(=O)c2ccc(O)cc2)C(C)(C)c2ccccc21	2.31 µM (active)	-19.2	–
NC(=NC(=O)c1ccc(OCC(F)(F)F)nc1)c1ccc(Cl)cc1	inactive	-16.5	–
CCc1c(C)sc(NC(=O)Cc2ccccc2OC)c1C(=O)N1CCOCC1	inactive	-8.21	–
CC(NC(=O)c1ccc(Br)cc1)C(=O)NC1=NCCS1 (stereo not given)	–	5.62	-5.54% [at 9.22 µM] (inactive)
CCCCn1c(=O)[nH]c(=O)c2c1nc(-c1cc(Br)c(OCC)c(OC)c1)n2C	inactive	15	–
O=C(CSc1nc2ccccc2c(=O)n1-c1ccc(F)cc1)NC1CCS(=O)(=O)C1 (stereo not given)	inactive	–	–
COc1ccc(Cl)cc1S(=O)(=O)N1CCC(C(=O)NCC2CCCO2)CC1 (stereo not given)	inactive	6.08	–
O=C(c1ccc(OC2CCN(CCc3ccccc3)CC2)cc1)N1CCCC(CO)C1 (stereo not given)	inactive	4.02	–
C/C(=N\NC(=O)c1ccc(Cl)cc1)c1cccc(NC(=O)c2cccnc2)c1	inactive	13.4	–
Cc1oc(/N=C/c2cccc([N+](=O)[O-])c2)c(C#N)c1C	16.4 µM (active)	-19.3	–
CC(C)COc1ccc(CSCCNC(=S)Nc2ccccc2)cc1	inactive	–	–
Cc1ccc(NS(=O)(=O)c2ccc(CCC(=O)NCc3ccccn3)cc2)cc1	2.59 µM (active)	-13.1	–
Cc1cc(C)n2c(SCc3c(C)noc3C)nnc2n1	inactive	2.46	–
Cc1ccc(-n2c(C)cc(/C=N/NC(=O)c3ccncc3)c2C)cc1C	inactive	–	–
Cn1cc(CN2CCC(CO)CC2)c(-c2ccc(Oc3ccccc3)cc2)n1	inactive	-5.37	–
CCOC(=O)C1CCCN(C(=O)Cc2ccc(C)cc2)C1 (stereo not given)	inactive	14.8	–
CC1CN(C(=O)COC(=O)c2ccc(NC(=O)CC#N)cc2)CC(C)O1 (stereo not given)	inactive	-23.4	–
COc1cc(/C=C2\C(=N)N3N=CSC3=NC2=O)ccc1OS(=O)(=O)c1ccccc1	2.06 µM (active)	-21.2	–
Cc1ccc(-c2c(C(=O)N/N=C/c3c[nH]c4ccccc34)nnn2-c2nonc2N)cc1	14.6 µM (active)	-29.2	–
C=CCNC(=S)N1CCN(CCN=CC2=C(O)CC(c3cccs3)CC2=O)CC1 (stereo not given)	inactive	17.2	–
CC(C)C(c1nnnn1Cc1ccco1)N1CCC(C(N)=O)CC1 (stereo not given)	inactive	-12.1	–

SMILES	Potency	cell number change [%]	lipid storage change, negative = inhibition
O=C(CSC1=NS(=O)(=O)c2ccccc2N1)Nc1ccccc1F	6.51 µM (active)	-3.42	–
CC(=O)Nc1ccc(NC(=O)CSc2ncnc3sc(C)c(C)c23)cc1	13 µM (active)	3.95	–
O=C1CCCN1c1ccc(S(=O)(=O)N2CCCCC2)cc1[N+](=O)[O-]	inactive	14.2	–
C=CCOc1cccc(C2C(C(=O)c3ccco3)=C(O)C(=O)N2Cc2cccnc2)c1 (stereo not given)	inactive	4.96	–
C=CCNC(=S)NNC(=O)c1ccc(OCC)cc1	inactive	-9.79	–
CCOC(=O)c1cccc(NC(=O)CNC(=O)C2CCCCC2)c1	inactive	12.1	–
CCCCC1C2C(=O)N(c3ccccc3)C(=O)C2ON1c1ccccc1 (stereo not given)	inactive	-1.39	–
CC(=O)c1sc2nsc(SCCN3CCCC3)c2c1N	inactive	7.13	–
CC(Oc1cc2oc(=O)c3c(c2cc1Cl)CCC3)C(=O)NCCCN1CCOCC1 (stereo not given)	inactive	14.5	–
COc1ccc(C(=O)NCc2oc(-c3ccccc3)cc2C(=O)O)cc1	inactive	-4.88	–
Cn1c(SCC(N)=O)nnc1-c1ccc(C(C)(C)C)cc1	inactive	-9.51	–
N#Cc1c(-c2ccccc2)cc(-c2ccc3c(c2)OCO3)[nH]c1=O	8.2 µM (active)	-26.7	–
COc1ccc(C(=O)O)cc1S(=O)(=O)N1CCN(c2ccccn2)CC1	0.82 µM (active)	2.78	–
CCCOc1ccc(N2C(=O)CC(NCCc3ccc(S(N)(=O)=O)cc3)C2=O)cc1 (stereo not given)	inactive	11.4	–
CCc1ccccc1N(CC(=O)Nc1cccc(N(C)S(C)(=O)=O)c1)S(C)(=O)=O	inactive	5.08	–
O=C1CN(c2nc(-c3cccs3)nc3sc4c(c23)CCCC4)CCN1	1.64 µM (active)	-27.1	–
CN1CCN(C(c2cccnc2)c2ccc3cccnc3c2O)CC1 (stereo not given)	inactive	8.11	–
CC1CCN(c2cc(C#N)c(C#N)cc2[N+](=O)[O-])CC1	23.1 µM (active)	0.344	–
Cc1ccc(CSCC(=O)N(C)CC(=O)Nc2ccc(C)cc2)cc1	inactive	15.6	–
COc1ccc(-n2ncc3c2CC(C)(C)CC3NC(=O)c2ccc(OC)o2)cc1 (stereo not given)	inactive	-8.87	–
CCOC(=O)COc1nc2c(c(-c3ccco3)c1C#N)CCc1ccccc1-2	inactive	3.1	–
NC(=O)Cn1cc(C(=O)C(=O)N2CCOCC2)c2ccccc21	inactive	-8.62	–
CC(C)(C)c1ccc(C(=O)CCC(=O)NCc2ccccc2)cc1	14.6 µM (active)	6.25	–
COC(=O)C1=C(C)N(C(C)C)C(=O)C1(NC(=O)C1CCCCC1)C(F)(F)F (stereo not given)	25.9 µM (active)	24.5	–
CCOc1ccc(NS(=O)(=O)c2cc(C(=O)N3CC(C)OC(C)C3)ccc2C)cc1 (stereo not given)	inactive	–	–

SMILES	Potency	cell number change [%]	lipid storage change, negative = inhibition
COc1ccc(N2CCN(S(=O)(=O)c3ccc(-c4cc(C)no4)s3)CC2)cc1	23.1 µM (active)	–	–
COCCOC(=O)c1c(NC(=O)COC(=O)c2ccc(C)o2)sc(C(N)=O)c1C	inactive	-10.2	–
CC(C)Oc1ccc(C(=O)Nc2ccc3c(c2)n(C)c(=O)n3C)cc1	18.4 µM (active)	-24.3	–
COCCCNC(=O)CN(c1cc(OC)ccc1OC)S(=O)(=O)c1ccccc1	inactive	13.9	–
C[C@H](NC(=O)[C@H]1N2C(=O)c3ccccc3C2SC1(C)C)C(=O)N1CCCCC1 (stereo not given in full)	23.1 µM (active)	-4.2	–
O=C(CSc1nccc(=O)[nH]1)Nc1ccc(N2CCOCC2)cc1	inactive	4.96	–
Cc1cc(C(=O)COC(=O)/C=C/c2cccc(Br)c2)c(C)n1C	inactive	–	–
Nc1ccc(C(=O)Nc2cccc(NC(=O)c3ccc(N)cc3)c2)cc1	inactive	-20.4	–
O=C(CCC(=O)N1CCCC1)Nc1nnc(C(F)(F)F)s1	inactive	11.1	–
CCOc1ccc(C(C)=O)cc1CSC(=N)N	inactive	0.606	–
CCc1ccc(CN(C)C(=O)c2cc(COc3cccc4cnccc34)on2)cc1	inactive	14.5	–
O=C(CCOc1ccccc1)Nc1ccnn1C1CCN(C(=O)CCC(F)(F)F)CC1	inactive	–	–
COC(=O)c1cc(C(=O)N2CCc3ccccc32)cc([N+](=O)[O-])c1	inactive	3.51	–
CC(=O)Nc1cccc(C(=O)/C=C/c2ccc(/C=C/C(=O)c3cccc(NC(C)=O)c3)cc2)c1	8.2 µM (active)	-12.7	–
CCOc1ccccc1N=NC1C(=O)N(C(N)=S)N=C1C (stereo not given)	inactive	-0.35	–
Cc1ccc2nc3c(cc(C(=O)NCC4CCCO4)n3C)c(=O)n2c1 (stereo not given)	inactive	19.4	–
CC(=O)Nc1ccc(-n2c(C)ccc2-c2ccccc2)cc1	inactive	12.4	–
Cc1ccc(SCC(=O)OCC(=O)NC(C)c2ccc(Br)cc2)cc1 (stereo not given)	inactive	-2.31	–
CCOC(=O)C1CCN(c2cc3c(cc2NC(=O)c2ccc(F)cc2)n(C)c(=O)n3C)CC1	inactive	-8.96	–
COC(=O)C1=C(C)N(C2CCCC2)C(=O)C1(NC(C)=O)C(F)(F)F (stereo not given)	inactive	–	–
NC(=O)CN1CCN(C2CC(=O)N(CCc3ccccc3)C2=O)CC1 (stereo not given)	inactive	2.77	–
COc1ccc(C(=O)N/C(=C\c2cn(C)c3ccccc23)C(=O)N2CCN(C)CC2)cc1	inactive	12.5	–
c1coc(C2Nc3cccc4cccc(c34)N2)c1	inactive	-0.664	–
COC(=O)c1c(NC(=O)C2CC2)sc2c1CCN(C(C)=O)C2	inactive	–	–
CCOc1ccccc1CNC(=O)c1ccc(Sc2ccc(Cl)cc2)c(NC(C)=O)c1	inactive	7.67	–

SMILES	Potency	cell number change [%]	lipid storage change, negative = inhibition
Cc1ccc2occ(/C=N/NC(=O)c3ccccc3O)c(=O)c2c1	inactive	1.16	–
O=C(NCCc1ccccc1)C1CCCN(C(=O)Nc2ccc(F)cc2)C1 (stereo not given)	inactive	16.8	–
Cc1ccc(NC(=O)CCc2c(C)nn(-c3ccc(N4CCCCC4)nn3)c2C)cc1	inactive	–	–
Cc1cc(NC2CCCC2)n2nc(C)c(-c3ccccc3)c2n1	inactive	-2.08	–
COc1ccccc1CNC(=O)c1sccc1-c1ccccc1	inactive	7.94	–
O=C(NC(Cc1ccccc1)C(=O)O)/C(=C/c1ccco1)NC(=O)c1cccc([N+](=O)[O-])c1 (stereo not given)	inactive	-0.0963	–
O=C1CCCC2(O)C1C(c1cccc(Br)c1)NC(=O)N2Cc1ccccc1 (stereo not given)	inactive	1.15	–
Fc1cccc(NC(=S)N2CCc3ccccc32)c1	inactive	-4.05	–
COc1ccc(OC)c(-c2cc(C(=O)N3CCN(c4ncccn4)CC3)c3ccccc3n2)c1	inactive	-4.49	–
O=C(NCCCn1ccnc1)C(=O)NCC1OCCN1S(=O)(=O)c1ccc(Br)cc1 (stereo not given)	inactive	-6.41	–
O=C(c1ccccc1)c1cccn1CC(=O)N1CCCCCC1	inactive	10.2	–
COc1ccc(NC(=O)Nc2nnc(-c3cccs3)s2)cc1	inactive	-11.4	–
COc1cc(OC)c(NC(=O)CCNS(=O)(=O)c2cc(Br)cnc2N)cc1Cl	inactive	–	–
O=C(CSc1nnc(-c2ccccc2Cl)o1)N1CCCCC1	inactive	–	–
COC(c1ccccc1)c1nnc(CCC(=O)N2CCN(C3CCCC3)CC2)o1 (stereo not given)	inactive	22.7	–
O=C(CSc1ccc(-c2ccccn2)nn1)NCc1ccccc1	inactive	3.17	–
CCCCc1nc2ccccc2c(=O)n1NC(=O)c1c(O)c2ccccc2n(C)c1=O	inactive	-2.66	–
COc1ccc(Cc2nc3ccccc3[nH]c2=O)cc1	3.26 µM (active)	–	–
CCNC(=S)Nc1cccc([N+](=O)[O-])c1	inactive	16.5	–
COc1ccc(N2C(=O)C(CC(=O)Nc3ccccc3)N(CCc3ccc(OC)c(OC)c3)C2=O)cc1 (stereo not given)	inactive	0.202	–
COc1ccc(N2CCN(C(=O)CCNS(=O)(=O)c3cc(Br)cnc3N)CC2)cc1	inactive	–	–
Cc1cc(C)n2nc(C(=O)NNC(=O)c3ccccc3)nc2n1	inactive	14	–
